# Anthrax LT inh: qHTS Assay for Anthrax Lethal Toxin Internalization; actives 0.67% (n = 70,000); Cells, anthrax lethal toxin internalization, FRET ratio (460/530); Potency, µM (titrated, usually from 40 µM), most hits filed as inhibitors; further: nearly all actives have a fitted effect of over 50% in size
# AmpC nodet inh: Promiscuous and Specific Inhibitors of AmpC Beta-Lactamase (assay without detergent). P00811. AmpC nitrocefin hydrolysis, absorbance 480 nm, no detergent. Potency, µM (doses to about 28.7 µM). actives 1.8% (n = 71,000). AID 585, 2007
# Target sequence (P00811 whole entry, looked up): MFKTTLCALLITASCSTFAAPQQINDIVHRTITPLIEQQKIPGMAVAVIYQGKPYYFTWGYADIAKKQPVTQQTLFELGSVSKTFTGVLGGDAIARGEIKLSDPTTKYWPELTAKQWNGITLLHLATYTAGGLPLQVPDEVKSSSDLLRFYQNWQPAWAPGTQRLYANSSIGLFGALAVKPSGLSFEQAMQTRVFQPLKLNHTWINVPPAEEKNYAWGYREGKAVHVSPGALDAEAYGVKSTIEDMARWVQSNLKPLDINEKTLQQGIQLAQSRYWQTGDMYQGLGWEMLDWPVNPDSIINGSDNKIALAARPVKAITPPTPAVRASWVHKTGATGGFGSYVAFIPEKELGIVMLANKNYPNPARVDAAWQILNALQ
#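 AmpC in 20 mM phosphate buffer pH 7.0 was preincubated 15 min at room temperature with compounds. Nitrocefin (800 uM stock) was then added and hydrolysis followed at 480 nm every 20 s for 4 min.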
# SmPrx2 inh: Schistosoma Mansoni Peroxiredoxins (Prx2); S. mansoni Prx2 activity coupled to TGR/GSH (TGR is thioredoxin glutathione reductase), NADPH fluorescence loss, qHTS; Potency, µM; actives 0.07% (n = 65,000); AID 448, 2006
#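 Purified S. mansoni TGR and Prx2 in pH 7.4 phosphate buffer with EDTA and Tween-20 were preincubated with compounds for 15 min. Further NADPH/GSH was added, then a 2.5 mM H2O2 aliquot initiated turnover, followed kinetically by NADPH fluorescence.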
# AmpC det inh: Promiscuous and Specific Inhibitors of AmpC Beta-Lactamase (assay with detergent); P00811; purified AmpC, nitrocefin hydrolysis with detergent; Potency, µM (top dose mostly 28.7 µM); actives 0.09% (n = 71,000); active means well fitted curve in the direction sought with a large enough effect; inconclusive means small, poorly fitted or top-dose-only effect
#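 E. coli AmpC (5.3 nM) in 20 mM phosphate pH 7.0 with 0.01% Triton X-100, preincubated 15 min RT with compound; nitrocefin (2 uL of 800 uM stock) hydrolysis followed by 480 nm absorbance every 20 s over 4 min.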
# Numbers stand for hits; n = inactive; u = inconclusive; x = no result given; [ ] = remark or other dose. A selection: hits, their analogues and other compounds. The true share with any hit is near 2.4%. Unless noted, the call rests on the fitted dose curve.
SMILES,Anthrax LT inh,AmpC nodet inh,SmPrx2 inh,AmpC det inh
C[C@H]1[C@H](NC(=O)/C(=N/OC(C)(C)C(=O)O)c2csc(N)n2)C(=O)N1S(=O)(=O)O (stereo in doubt),n[3.58 µM],0.000794µM,n,0.002µM
CS(=O)(=O)c1ccc(/C=N\NC(N)=S)cc1,n[8 µM],n[5.75 µM],n,n[5.75 µM]
CCc1ccc(C2C(C#N)=C(N)SC(N)=C2C#N)s1,10µM,n,n,n
Cc1ccccc1-c1ccc2ncnc(N(C)C)c2c1,n,n,n,n
CC(C)CNC(=O)c1noc2c1CCCC2,n,4µM[single pt active],n,n
COc1ccc(NC(=O)[C@H](CCS(C)(=O)=O)N2Cc3ccccc3C2=O)c(OC)c1,n,4µM[single pt active],n,n
N#Cc1nc(-c2ccccc2F)oc1NCCN1CCOCC1,n,4µM[single pt active],n,n
CCOC(=O)C(C)Sc1nnc(Cc2cc(=O)[nH]c(=O)[nH]2)n1-c1cccc(OC)c1 (stereo not drawn),n,4µM[single pt active],n,n
CC(C)CCOC(=O)C1C2C=CC3(CN(Cc4cccs4)C(=O)C13)O2 (stereo not drawn),n,3.98µM[single pt active],n,n
CN(C)S(=O)(=O)c1ccc(-c2ccccc2)cc1,7.9µM,n,x,n
CC1CCN(c2nncc3ccccc23)CC1,n,n,n,n
O=C1CC(O)(C(F)(F)F)Oc2c1ccc1ccccc21 (stereo not drawn),10µM,n,x,n
Cc1oc2c(O)c(O)ccc2c(=O)c1-c1cnn(-c2ccccc2)c1,7.9µM,n,x,n
COc1cc(OC)cc([C@H](CNc2ncnc3c2ncn3[C@@H]2O[C@@H](CO)[C@H](O)[C@@H]2O)c2ccccc2C)c1,n,n,n,n
CCOC(=O)C(C)Sc1nnc(Cc2cc(=O)[nH]c(=O)[nH]2)n1-c1ccc(OCC)cc1 (stereo not drawn),n,4µM[single pt active],n,n
CC(C)=NOC[C@@H](O)[C@@H]1O[C@@H]2OC(C)(C)O[C@@H]2[C@H]1O,n[8 µM],x,x,x
CO/N=C(\C(=O)N[C@@H]1C(=O)N2C(C(=O)O)=C(CSc3nc(=O)c(O)nn3C)CS[C@@H]12)c1csc(N)n1,n,12.6µM,n,12.6µM
CN=C1N[C@H](c2ccccc2)N(c2ccccc2)S1,25.1µM,n,n,n
CCOc1ccc(C(=O)Nc2cc(C)on2)cc1,n,n,x,n
COc1ccccc1N1CCN(Cc2cc(Br)c(O)c3ncccc23)CC1,u,2.51µM[single pt active],n,n
Cc1csc2nc(CSc3nncn3-c3ccccc3)c(Br)n12,n,n,n,n
C[C@H]1C(=O)O[C@H]2CCN3CC=C(COC(=O)[C@](C)(O)[C@@]1(C)O)[C@H]23,n,n,n,n
CCOc1ccc(N(CC(=O)N2CC=C(c3ccccc3)CC2)S(=O)(=O)c2c(C)noc2C)cc1,u,4µM[single pt active],n,n
COc1ccc2c(c1)c(CCN1CCOCC1)c(C)n2C(=O)c1cccc(Cl)c1Cl,12.6µM,x,x,x
C=C/C1=C/Cc2ccccc2C(C[N+](=O)[O-])C(C(=O)OC)(C(=O)OC)C1 (stereo not drawn),n[8 µM],x,x,x
SMILES,Anthrax LT inh,AmpC nodet inh,SmPrx2 inh,AmpC det inh
CCn1c2ccccc2c2cc(NC(=O)C3CCN(S(=O)(=O)c4cccs4)CC3)ccc21,n,12.6µM,n,n
O=C(Nc1ccc2snnc2c1)N1CCSCC1,n,n,x,n
COc1ccc(NC(=O)N2c3ccccc3CC2C)cc1OC (stereo not drawn),n,n,n,n
CCCCCc1nnc(NC(=O)Cc2cccs2)s1,n,13µM,n,n
COc1ccc(Oc2ncc3nc(C)c(=O)n(-c4ccc(OC)cc4)c3n2)cc1,n,n,n,n
CN1/C(=C/C(=O)c2nc(S(C)(=O)=O)ncc2Cl)C(C)(C)c2ccccc21,13µM,n,n,n
CCC[C@@H]1C[C@@]1(CCC)[C@@H](NC(=O)Oc1ccccc1)c1ccc(C(=O)OC)cc1,u,n,x,n
O=C(O)[C@H]1[C@H](C(=O)O)[C@H]2CC[C@@H]1O2,n,n,n,n
Cc1ccc2oc(=O)c3cc(C(=O)N4CCN(c5ncccn5)CC4)sc3c2c1,n,4µM[single pt active],n,n
Cc1cc(NC(=O)c2cccc(COc3ccc(Br)cc3)c2)no1,u,4µM[single pt active],n,n
CC1=CC(=O)NP(=O)(Oc2ccc3ccccc3c2)N1 (stereo not drawn),u,n,0.57,n
O=C(COc1ccc(Cl)cc1)NCc1nnc(SCC(=O)Nc2ccccc2)o1,n,n,n,n
N#C[C@@H](Cc1ccc(O)c(O)c1)C(=O)N1CCc2ccccc21,n,n,n,n
Cc1ccc2c(c1)NC(=O)C(CC(=O)NCCCN1CCCCC1C)O2 (stereo not drawn),n,n,n,n
Cn1cccc1C(=O)NC(=O)COC(=O)c1ccccc1Sc1ccccc1C#N,u,4µM,n,n
COc1cccc(-c2cncnc2NCc2ccccc2)c1,u,12.6µM,n,10µM
O=C(c1ccc(-c2ccccc2)cc1)N1CCN(c2nc3ccccc3o2)CC1,n,4µM[single pt active],n,n
O=c1[nH]c(=O)n([C@H]2C[C@H](O)[C@H](CO)O2)cc1/C=C\Br,n,n,n,n
Cc1ccc(Cn2ccc(NC(=O)c3cc(-c4ccc5c(c4)OCO5)on3)n2)cc1,n,10µM,n,n
CN(C)c1ncc2nc(-c3ccccc3)c(=O)n(CCc3ccccc3)c2n1,u,n,n,n
O=C(CCSc1nnc2scc(-c3ccccc3)n12)Nc1nc(-c2ccccc2)ns1,n,5µM,n,n
c1cncc(CSc2nnc(-c3cccnc3)n2Cc2ccco2)c1,n,n,n,n
C=CC(=O)OCCCC,n,n,x,n
Cc1ccccc1-c1nccc(NCCN2CCOCC2)n1,n,n,n,n
O=C(O)c1cccc(C[C@H](Br)C(=O)O)c1,n[8 µM],n[5.75 µM],n,n[5.75 µM]
SMILES,Anthrax LT inh,AmpC nodet inh,SmPrx2 inh,AmpC det inh
COc1cc(OC)c(C2CC(=O)N3CN(c4ccccc4C)CSC3=C2C#N)cc1OC (stereo not drawn),x,n,n,n
O=C(CC1Oc2ccccc2NC1=O)NCc1ccccc1 (stereo not drawn),n,n,n,n
CC1=C(C(=O)N(C)C)C(c2ccc(Cl)c(Cl)c2)NC(=O)N1 (stereo not drawn),u,n,n,n
COc1nc(-c2ccccc2)cc(-c2ccc(OC)c(OC)c2)n1,13µM,n,x,n
Nc1nc(C(=O)O)c(N=Nc2ccccc2)c(=O)[nH]1,n[8 µM],n[5.75 µM],n,n[5.75 µM]
CC(=O)c1cccc(NC(=O)CC2Oc3ccc(C)cc3NC2=O)c1 (stereo not drawn),n,4µM[single pt active],n,n
NCCC[C@@H](CC(=O)N[C@@H]1CCNC[C@H]1C(=O)N[C@H](CC(=O)N[C@@H](CCC(=O)O)CC(=O)O)Cc1ccccc1)NC(=O)C[C@H](CO)NC(=O)[C@@H]1CCCC[C@H]1N,n,n,n,n
COc1ncc2ncc(=O)n(C)c2n1,n,n,n,n
c1ccc2sc(C3(N4CCCCC4)CCCCC3)cc2c1,25µM,n,n,n
Cc1ccc(-n2nc(C)c3c(-c4cccs4)c(C#N)c(N)nc32)cc1,u,n,n,n
Cc1cc(N=Cc2c(O)n(-c3ccc4c(c3)OCO4)c(=O)c3ccccc23)ccn1,7.9µM,n,n,n
Cc1ccc2c(c1)NC(=O)C(CC(=O)NCc1cccnc1)O2 (stereo not drawn),n,4µM[single pt active],n,n
